# Compound activity deposited in PubChem BioAssay by several laboratories.
# Hsp90 inh = displaces geldanamycin probe from tumor Hsp90 | P07900 | NCI-N417 lysate Hsp90, Cy3B-geldanamycin FP displacement | inhibition, % at 30 µM | 0.35% of 64,000 active | AID 429;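 active means inhibition above 50%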;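 further: 0% = tracer plus lysate wells and 100% = tracer alone without lysate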
# M1 antag = blocks the rat M1 muscarinic receptor response to acetylcholine | P08482 | CHO-M1 cells, Fluo-4 calcium, ACh EC80 antagonist mode; stronger effect = lower value | B-score at 10 µM | 3.4% of 64,000 active;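 active means calcium fluorescence response, raw or row-and-column corrected B-score, differing from the plate sample mean either way at a set confidence level, mostly lower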
# MKP-1 inh = blocks human MKP-1 phosphatase activity; recombinant MKP-1, OMFP hydrolysis fluorescence; 0.15% of 65,000 active; P28562; inhibition, %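 (compounds tested at a single concentration somewhere between 10 and 100 µM)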;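 active means inhibition above about 50%, limit read from the data; inconclusive means inhibition over screen mean plus 3 SD, below that limit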;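 further: 0% = DMSO max control wells and 100% = wells with enzyme stopped by NaOH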
# Cdc25B inh = human M-phase inducer phosphatase 2 inhibition; inhibition, %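 (compounds tested at 10 µM final in the well)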; AID 368; recombinant Cdc25B, OMFP fluorescence Ex485/Em525; 0.1% of 65,000 active; in the data active means inhibition above about 50%
# Target sequence (P30305 whole entry, looked up): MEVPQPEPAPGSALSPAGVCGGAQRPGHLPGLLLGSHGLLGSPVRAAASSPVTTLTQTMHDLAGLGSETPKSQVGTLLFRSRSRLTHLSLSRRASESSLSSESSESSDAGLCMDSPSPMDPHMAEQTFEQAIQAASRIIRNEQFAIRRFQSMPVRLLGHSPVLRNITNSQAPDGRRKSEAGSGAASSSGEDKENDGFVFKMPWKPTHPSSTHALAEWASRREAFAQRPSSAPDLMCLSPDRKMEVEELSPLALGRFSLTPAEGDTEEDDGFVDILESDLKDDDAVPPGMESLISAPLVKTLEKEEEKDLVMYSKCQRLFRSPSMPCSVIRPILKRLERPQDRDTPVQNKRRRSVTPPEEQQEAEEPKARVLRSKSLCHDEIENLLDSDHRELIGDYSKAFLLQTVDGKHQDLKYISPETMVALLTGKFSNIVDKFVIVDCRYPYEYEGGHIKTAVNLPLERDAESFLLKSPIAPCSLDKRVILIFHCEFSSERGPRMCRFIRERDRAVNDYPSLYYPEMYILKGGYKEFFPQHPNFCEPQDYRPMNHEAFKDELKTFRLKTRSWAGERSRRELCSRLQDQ
# MMP-13 inhibitor = inhibitors of human MMP13. P45452. MMP-13 fTHP FRET cleavage, Mca fluorescence. inhibition, % at 4 µM. 0.07% of 65,000 active;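 active means inhibition above the mean of compound-free control plate wells plus 3 SD, cut at about 14% in these data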;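 further: 0% = DMSO wells and 100% = wells with reference MMP-13 inhibitor after basal subtraction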
# M1 agonist = activates the M1 muscarinic receptor. CHO-M1 cells, Fluo-4 calcium fluorescence, agonist mode; stronger effect = higher value. B-score at 10 µM. 3% of 64,000 active;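 active means fluorescence rise, raw or as B-score row- and column-corrected plate score, outside the 99.7% band of its plate's samples, either direction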
# M1 agonist conf = confirmation of rat M1 muscarinic receptor agonists | shares compounds with M1 agonist | CHO-M1 cells, Fluo-4 calcium fluorescence, agonist mode; actives lie on both sides | fluorescence change (max-min) at 10 µM | 19% of 1,700 active;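 active means fluorescence change differs from the solvent-only DMSO control mean at a set confidence level in both duplicate runs; inconclusive means differs from solvent-only control mean in just one of two runs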;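 further: an EC20 dose of acetylcholine follows compound addition during the same imaging run; raw fluorescence intensity difference in instrument units with no normalization to controls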
# M4 agonist ctr = counter-screen for M1 agonists: activity at rat M4 receptor | shares compounds with M1 agonist | CHO M4/Gqi5 cells, Fluo-4 calcium fluorescence, agonist mode; actives lie on both sides | fluorescence change (max-min) at 10 µM | 9% of 1,700 active;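 active means fluorescence change differing from the plate's solvent-only control wells at 99.7% confidence in both duplicates, whether higher or lower; inconclusive means differs from solvent controls in only one of two duplicates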
# * marks the source's active call; other numbers are inactive results; ? = inconclusive; / = not tested or not shown. In the library only some 6.1% were active in any assay of this set; here they are far more common.
SMILES,Hsp90 inh,M1 antag,MKP-1 inh,Cdc25B inh,MMP-13 inhibitor,M1 agonist,M1 agonist conf,M4 agonist ctr
COc1ccc(-c2ccc(-c3noc(-c4ccccc4)n3)c(OC)n2)cc1,0,-0.02,-4,1,-48,-2.9*,8.5,-5.6
COc1ccc(C2C(C(=O)N3CCN(c4ccccc4F)CC3)c3ccccc3C(=O)N2C)cc1 (configuration not stated),/,0.085,/,/,7,4.9*,?,?
Cn1c(SCCOc2ccc(Cl)cc2)nnc1-c1ccncc1,-3,-0.37,-2,3,1,0.26,/,/
CCOC(=O)C1=C(C)NC(=O)NC1c1ccc(N(C)C)cc1 (configuration not stated),-3,-0.27,5,-54,1,0.52,/,/
COc1ccc(S(=O)(=O)C(C#N)c2nc3ccccc3nc2N2CCCCC2)cc1 (configuration not stated),/,0.12,37,-6,-3,-0.26,/,/
CCOC(=O)c1ccc(NC(=O)CSc2nnc(COc3ccccc3)n2C)cc1,-1,-0.17,12,7,1,0.33,/,/
CCC1(CC)C(=O)C(C)(C)C(=O)OC1c1cccs1 (configuration not stated),-5,-0.59,-4,-4,-2,-0.031,/,/
CN1CCN(C(=O)c2ccc3c(c2)N(Cc2ccc(Cl)cc2)C(=O)c2ccccc2S3=O)CC1 (configuration not stated),0,-0.0089,1,-4,-8,0.28,/,/
CCCS(=O)(=O)c1nc(S(=O)(=O)c2ccc(C)cc2)c(NCCCN2CCOCC2)s1,0,0.017,12,-20,-1,2.5*,-14,?
N#CC1=C(N)NC(SCc2ccccc2)=C(C#N)C12CCCCC2,-7,-1.4,7,-11,0,0.72,/,/
COC(=O)Nc1ccc2c(c1)N(C(=O)CCN1CCN3CCCC3C1)c1ccccc1S2 (configuration not stated),3,-1.1,12,2,0,-0.62,/,/
Cc1nc2ccccc2c2oc(C(=O)N3CCN(C4CCCCC4)CC3)cc12,1,-3.2*,6,-11,-2,2.4*,?,-43
CCN1CCN(c2nc3c(C)cccn3c(=O)c2/C=C(\C#N)S(=O)(=O)c2ccccc2)CC1,-5,-3,-7,19,-8,8.9*,31,2.4
CCOC(=O)c1ccc(S(=O)(=O)Nc2ccccc2-c2nnn(CC)n2)cc1,-2,-3*,-7,-18,5,3.8*,?,?
COc1ccc(C2C(C(=O)c3cccs3)=C(O)C(=O)N2c2nncs2)cc1 (configuration not stated),/,-0.11,17,-14,-6,93*,439*,339*
Cc1nn(-c2ccccc2)c(C)c1C(=O)OCC(=O)c1c(N)n(CC(C)C)c(=O)n(C)c1=O,-7,-1.2,35,-9,3,4.1*,-6.6,-53
CCOc1ccccc1C(=O)NCC(=O)OCC(=O)N1C(C)CCCC1C (configuration not stated),2,-0.3,8,-7,2,-2.6*,?,-84*
COc1ccc(C2=CC(c3ccc(C)cc3)n3nnnc3N2)cc1 (configuration not stated),-1,-0.42,-3,1,-10,9.6*,3.3,-32
O=C(OCCNC(=O)c1ccc2ccccc2n1)c1cccnc1,/,0.1,5,5,/,3.2*,?,-48
CCN=C(Nc1cccc(F)c1)SC1CC(=O)N(c2ccc(OC)cc2)C1=O (configuration not stated),0,-2.2,-5,-20,1,4.8*,-14,-28
COc1ccccc1S(=O)(=O)Cc1ccc(C(=O)N2CCN(c3cccc(Cl)c3)CC2)o1,-3,-0.99,30,-9,5,9.5*,-26*,-51
Cc1nc2ccccc2c(=O)n1NCc1cc(Br)cs1,1,-0.19,10,-12,-1,4.4*,-5.2,-13
CC(=O)N1c2c(cc(Br)cc2S(=O)(=O)N2CCN(C(=O)c3ccco3)CC2)CC1C (configuration not stated),/,-0.32,/,/,-7,2,/,/
COCCOC(=O)c1[nH]c2c(c1C)C(=O)CC(c1ccco1)C2 (configuration not stated),-2,-0.026,6,-3,2,-1.4,/,/
Cc1ccnc(NC(=O)CCC(=O)N(CC(=O)NC2CCCCC2)c2ccc3c(c2)OCO3)c1,1,-0.41,16,5,4,-0.016,/,/
SMILES,Hsp90 inh,M1 antag,MKP-1 inh,Cdc25B inh,MMP-13 inhibitor,M1 agonist,M1 agonist conf,M4 agonist ctr
Cc1ccc(N(C(C)C(=O)N2CCC(C)CC2)S(C)(=O)=O)cc1C (configuration not stated),0,-0.16,3,-7,6,2.5*,-6.7,-15
CCCN(CCC)CCSc1nc(O)c(C(C)C)c(=O)[nH]1,0,-2.5,14,-11,3,0.2,/,/
Cc1c(C(=O)N2CCN(c3ccccc3F)CC2)sc2ncn(CC(=O)N3CCOCC3)c(=O)c12,-2,-0.0089,13,-5,1,3.7*,-15,?
Cc1ccc2cc(CN(Cc3ccco3)C(=O)NCc3ccccc3)c(=O)[nH]c2c1C,0,-0.04,13,-1,-6,-0.025,/,/
CCOc1ccc2nc(NC(=O)CS(=O)(=O)c3ccccc3)sc2c1,-2,0.32,6,-7,2,2.2*,-16,-38
CCN(CC)c1ccc2cc(C(=O)Nc3ccccn3)c(=O)oc2c1,8,-4.6*,-6,-25,-7,353*,964*,1294*
Nc1c(S(=O)(=O)c2cccs2)c2nc3ccccc3nc2n1Cc1cccs1,-4,-0.066,24,3,-180,0.16,/,/
COc1ccc(NC(=O)Nc2c(C)n(C)n(-c3ccccc3)c2=O)cc1,-2,-0.51,-11,25,0,0.092,/,/
COC(=O)c1cc2c(=O)n3ccccc3nc2n(C(C)C)c1=N,-16,-0.29,9,1,-393,-0.72,/,/
COCC(C)n1c(SCC(=O)NC(=O)Nc2ccc3c(c2)OCCO3)nc2ccccc2c1=O (configuration not stated),-2,0.21,32,-17,5,0.89,/,/
COc1ccc(-c2cc(=O)oc3c(C)c(O)c(CN(C)C)cc23)cc1,-2,-0.021,24,-4,-11,6.4*,-0.86,-3.3
CCOc1ccc(S(=O)(=O)n2ccc(C)n2)c2ccccc12,0,0.32,1,5,5,13*,-12,-20
